The results in this text go back to PubChem BioAssay.

Activity calls are given as the source filed them.

Assay [1] in a line: anti-His antibody binders, primary screen, artefact control for SMM control protein annotation, biochemical, small-molecule microarray, 635 nm fluorescence (AID 1128).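 Note: score merges feature fluorescence with signal-to-noise for each printed compound spot.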 Particulars: anti-His Alexa647 antibody binding, higher = more signal.
The test system of assay [2] is Human papillomavirus type 1a E7 protein (residues 1-88). The assay can be described thus: HPV1a E7 small-molecule binders, primary screen, biochemical, small-molecule microarray, residues 1-88, 635 nm (AID 1129). As to conditions: small-molecule microarray binding, fluorescence 635 nm; higher = more signal.
The target in assay [3] is Focal adhesion kinase 1 (Homo sapiens) (UniProt Q05397). The assay can be described thus: small-molecule microarray binders of FAK, primary screen, biochemical, 635/667 nm fluorescence, BSA, DTT (AID 1130).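 Note: composite of spot emission at 667 nm and signal to noise over triplicate slides.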 As to conditions: PTK2 binding, 635 nm fluorescence, higher = more signal.
Assay [4] relates to Fibrinogen (Alexa647-labelled). In words: fibrinogen binders on compound microarrays, profiling panel, artefact control for SMM control-protein annotation, biochemical, small-molecule microarray, 635/667 nm fluorescence (AID 1131).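 Note: z-score merges 667 nm fluorescence with per-spot signal-to-noise over triplicate slides.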 Particulars: fibrinogen-A647 binding fluorescence, higher = more signal.
Assay [5] addresses Follistatin (Homo sapiens) (UniProt P19883). The assay can be described thus: follistatin binders on small-molecule microarrays, primary screen, biochemical, small-molecule microarray, 635/667 nm fluorescence (AID 1132). Particulars: FST binding, 635 nm fluorescence, higher = more signal.
Assay [6] has as its target Fibroblast growth factor 2 (Homo sapiens) (UniProt P09038). The assay can be described thus: FGF2 binders on small-molecule microarrays, primary screen, biochemical, small-molecule microarray, 635/667 nm fluorescence (AID 1133). Particulars: small-molecule microarray binding, FGF2, fluorescence 635/667; higher = more signal.
Assay [7] in a line: mitochondrial membrane potential change in A549 cells, profiling panel, cell-based, JC-1 fluorescence, basal, 24 h, 100 nL (AID 1138).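 Note: A549 lung adenocarcinoma cells under basal conditions with no added stimulus; test concentration not given here.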 As to conditions: higher = more signal.
Assay [8] concerns Lefty1. The assay can be described thus: Lefty1 binders on small-molecule microarrays, primary screen, biochemical, small-molecule microarray, 635/667 nm fluorescence (AID 1139). As to conditions: small-molecule microarray binding, fluorescence 635/667; higher = more signal.
Assay [9] deals with wheat germ agglutinin (Triticum aestivum), Alexa647-labelled. The assay can be described thus: wheat germ agglutinin binders on compound microarrays, profiling panel, artefact control for SMM control-protein annotation, biochemical, small-molecule microarray, 635/667 nm fluorescence (AID 1140).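 Note: score merges 667 nm feature emission with signal to noise over triplicate slides.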 As to conditions: WGA-A647 binding, 635 nm fluorescence, higher = more signal.
Assay [10] concerns the target Luciferin 4-monooxygenase (Photinus pyralis) (UniProt P08659). In words: firefly luciferase enzyme inhibitors, primary screen, biochemical, luminescence, purified enzyme, 2006 set (AID 1141).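 Note: cell-free assay with purified firefly luciferase at 100 ng per well in PBS; test concentration not given here.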 As to conditions: SteadyGlo luminescence, 30 min, higher = more signal, called active from +8 up or from −8 down.

Chain of Fibroblast growth factor 2 (Homo sapiens) (P09038 whole entry, looked up): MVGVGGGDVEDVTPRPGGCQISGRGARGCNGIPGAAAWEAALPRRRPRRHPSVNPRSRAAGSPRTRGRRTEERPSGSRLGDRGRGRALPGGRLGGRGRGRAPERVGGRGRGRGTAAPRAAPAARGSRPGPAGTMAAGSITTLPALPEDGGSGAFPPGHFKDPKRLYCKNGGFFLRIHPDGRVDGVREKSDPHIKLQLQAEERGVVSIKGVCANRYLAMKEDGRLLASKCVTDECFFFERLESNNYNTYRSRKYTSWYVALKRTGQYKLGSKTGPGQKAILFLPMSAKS
Chain of Follistatin (Homo sapiens) (P19883 whole entry, looked up): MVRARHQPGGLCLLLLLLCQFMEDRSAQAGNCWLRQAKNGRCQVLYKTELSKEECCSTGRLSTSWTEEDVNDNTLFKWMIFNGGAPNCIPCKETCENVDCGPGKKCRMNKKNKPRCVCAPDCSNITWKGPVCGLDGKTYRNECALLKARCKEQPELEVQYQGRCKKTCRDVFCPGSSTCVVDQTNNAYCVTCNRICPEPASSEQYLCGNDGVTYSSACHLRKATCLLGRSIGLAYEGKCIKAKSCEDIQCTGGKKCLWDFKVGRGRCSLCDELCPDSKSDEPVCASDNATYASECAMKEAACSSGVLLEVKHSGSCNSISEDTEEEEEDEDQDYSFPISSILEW
Chain of Focal adhesion kinase 1 (Homo sapiens) (Q05397 whole entry, looked up): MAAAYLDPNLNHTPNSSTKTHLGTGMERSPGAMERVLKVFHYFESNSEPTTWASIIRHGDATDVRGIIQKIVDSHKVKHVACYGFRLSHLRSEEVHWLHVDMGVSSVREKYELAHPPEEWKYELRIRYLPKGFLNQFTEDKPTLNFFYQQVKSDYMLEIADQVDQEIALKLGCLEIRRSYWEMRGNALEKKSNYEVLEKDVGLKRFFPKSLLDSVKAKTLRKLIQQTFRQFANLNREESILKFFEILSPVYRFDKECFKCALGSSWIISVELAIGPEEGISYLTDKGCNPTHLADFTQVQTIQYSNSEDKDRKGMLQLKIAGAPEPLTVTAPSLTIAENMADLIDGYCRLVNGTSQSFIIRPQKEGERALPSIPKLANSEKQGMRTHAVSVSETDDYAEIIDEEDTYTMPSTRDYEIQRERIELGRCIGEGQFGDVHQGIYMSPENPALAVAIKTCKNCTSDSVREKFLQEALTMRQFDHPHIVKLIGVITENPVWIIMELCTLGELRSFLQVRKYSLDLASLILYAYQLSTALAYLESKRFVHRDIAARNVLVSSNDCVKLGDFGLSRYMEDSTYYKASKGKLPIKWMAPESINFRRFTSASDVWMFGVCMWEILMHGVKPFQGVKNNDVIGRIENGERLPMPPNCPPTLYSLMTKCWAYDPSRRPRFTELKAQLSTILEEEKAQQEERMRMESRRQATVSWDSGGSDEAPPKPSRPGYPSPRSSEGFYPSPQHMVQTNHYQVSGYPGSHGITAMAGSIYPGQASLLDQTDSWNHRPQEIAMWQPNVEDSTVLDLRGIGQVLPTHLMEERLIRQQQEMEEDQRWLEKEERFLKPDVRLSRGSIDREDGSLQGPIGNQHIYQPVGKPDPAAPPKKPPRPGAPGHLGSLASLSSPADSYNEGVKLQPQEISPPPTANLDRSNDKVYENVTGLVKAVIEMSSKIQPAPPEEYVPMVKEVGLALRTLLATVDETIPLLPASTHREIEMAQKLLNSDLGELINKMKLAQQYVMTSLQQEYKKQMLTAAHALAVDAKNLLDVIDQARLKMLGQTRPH
Chain of Luciferin 4-monooxygenase (Photinus pyralis) (P08659 whole entry, looked up): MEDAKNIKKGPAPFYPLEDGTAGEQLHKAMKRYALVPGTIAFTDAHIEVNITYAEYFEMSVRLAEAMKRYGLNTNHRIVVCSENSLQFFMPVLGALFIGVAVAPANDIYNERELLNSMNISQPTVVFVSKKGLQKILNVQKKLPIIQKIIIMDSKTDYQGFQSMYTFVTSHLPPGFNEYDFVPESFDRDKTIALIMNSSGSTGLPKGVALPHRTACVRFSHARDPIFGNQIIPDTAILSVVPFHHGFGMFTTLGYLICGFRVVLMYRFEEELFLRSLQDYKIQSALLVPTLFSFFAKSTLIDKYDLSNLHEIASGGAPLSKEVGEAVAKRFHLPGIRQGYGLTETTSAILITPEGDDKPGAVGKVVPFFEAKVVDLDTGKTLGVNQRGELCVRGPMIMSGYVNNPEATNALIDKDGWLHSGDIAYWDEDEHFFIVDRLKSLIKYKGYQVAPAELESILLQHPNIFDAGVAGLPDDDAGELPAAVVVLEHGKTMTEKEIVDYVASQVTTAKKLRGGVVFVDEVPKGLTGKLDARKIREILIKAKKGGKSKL

Regarding `O=C(NCC(O)CO)[C@@]1(CCS(=O)(=O)c2ccccc2)N=C(c2ccc(OCCCO)cc2)O[C@H]1c1ccccc1` (stereo not given in full), the composite z-score was 1.9 in assay [1]; 1.23 in assay [2]; 1.38 in [3]; 0.993 in assay [4]; 1.33 in assay [5]; -0.0831 in [6]. Also, the values for the composite z-score in assay [8] and in assay [9] were -1.02 and 0.762, respectively. For the same molecule, the z-score in assay [7] was -0.503; in assay [10], -0.845 (inactive).
For `CCCC[C@H]1OB(O)C[C@H]2C1=C(COc1ccccc1)C[C@H]1C(=O)C=CC(=O)[C@H]12`, the composite z-score in [1] was determined as 0.219; in assay [2], 0.398; in [3] it was 0.628; in assay [4], 0.951; in assay [5], 1.06; in assay [6], 0.696. The composite z-score in assay [8] came out at 1; in [9], 0.22. The z-score is 1.04 in assay [7] and -2.36 (inactive) in [10].
With `NC(=O)N1C(=O)C2C(C1=O)C1C=C(CCCO)C2C(c2ccc(CN3CCCC3)cc2)N1Cc1sc2ccccc2c1Cl` (stereo not given), the composite z-score in assay [1] was 0.17; in assay [2], 0.1; in assay [3] it was 0.39; in [4], -0.109; in assay [5], 0.301; in assay [6] it was -0.145. Also, the composite z-score was -0.131 in assay [8] and 0.394 in assay [9]. Further, the z-score in assay [7] is 0.947; in assay [10], -0.286 (inactive).
For `Cc1ccc(C(C)CC(O)C2C=CC3C(=O)N(C)C(=O)C3N2Nc2ccccc2)o1` (stereo not given), the composite z-score came out at 0.298 in [1]; 1.22 in assay [2]; 0.0621 in assay [3]; 0.655 in assay [4]; 0.941 in assay [5]; 0.482 in assay [6]. Further, the composite z-score in assay [8] was 0.497; in assay [9], 1.15. Also, the z-score in [7] is 0.16; in assay [10], 0.226 (inactive).
For the molecule `O=C1N(CCS(=O)(=O)c2ccccc2)c2ccccc2C[C@]12N=C(c1ccc(OCCCO)cc1)O[C@@H]2c1ccccc1`, the composite z-score in assay [1] was found to be 2.16; in assay [2] it was 0.806; in [3] it was 0.311; in assay [4], 0.783; in assay [5], 1.41; in assay [6], 1.71. Besides, the composite z-score is 0.393 in [8] and 0.392 in assay [9]. The z-score in assay [7] was 0.972; in assay [10], -0.889 (inactive).
For the molecule `COc1ccc(NN2C(C(O)c3ccc(I)cc3)C=CC3C(=O)N(C4CCCCC4)C(=O)C32)cc1` (stereo not given), the composite z-score in assay [1] was 0.698; in assay [2], 1.23; in assay [3] it was -0.0558; in assay [4], 0.951; in assay [5], 1.3; in [6] it was 0.366. For the same molecule, the composite z-score in [8] came to 0.946; in assay [9] it was 1.22. The z-score in assay [7] is 0.119; in assay [10] it was 1.29 (inactive).
Regarding `C=CCN1Cc2ccccc2[C@H]2OC(c3ccc(OCCCO)cc3)=N[C@@]2(CCS(=O)(=O)c2ccccc2)C1=O`, the composite z-score in assay [1] worked out at 2.05; in assay [2], 1.22; in [3], 0.621; in [4], 0.0869; in assay [5] it was 1.37; in assay [6], 1.37. Moreover, the composite z-score stood at 0.507 in assay [8] and 0.77 in assay [9]. In addition, the z-score in assay [7] is 0.35; in assay [10], -0.884 (inactive).
On to `O=C(N1CCOCC1)[C@@]1(Cc2ccccc2)COC(c2ccc(OCCCO)cc2)=N1`, for which the composite z-score in assay [1] is 2.69; in assay [2], 1.23; in [3], 0.674; in assay [4], 0.767; in [5], -0.119; in assay [6] it was -0.445. Besides, the composite z-score in assay [8] was -1.1; in assay [9], 0.603. Further, the z-score was -1.04 in [7] and -0.276 (inactive) in assay [10].
Regarding `C=C(COC)/C(=C/C[C@H](OC(C)=O)c1ccccc1OCCO)c1cc(C(=O)OC)ccc1OC`, the composite z-score in [1] is 0.101; in assay [2] it was 0.639; in assay [3], 0.473; in assay [4], 0.328; in assay [5], 1.18; in assay [6], 0.54. The composite z-score in [8] was 0.726; in assay [9], -0.0912. The figures for the z-score in assay [7] and in [10] were 0.45 and -0.419 (inactive), respectively.
For `COC(=O)[C@H](Cc1ccccc1)N1CC2=CCCC=C[C@@H]2[C@H]1[C@H](O)Cc1ccccc1`, the composite z-score is -0.305 in assay [1]; 0.431 in assay [2]; -0.384 in [3]; 0.515 in [4]; 0.87 in assay [5]; 0.122 in assay [6]. Besides, the results for the composite z-score in assay [8] and in [9] were 0.273 and 0.261, respectively. The values for the z-score in assay [7] and in [10] were 0.18 and -0.62 (inactive), respectively.
As to `C=C(COC)C(=O)CC[C@@H](OC(=O)c1ccccc1-c1ccccc1C(=O)O)c1ccc(OCCO)cc1`, the composite z-score in [1] is -0.0978; in assay [2] it was -0.0905; in assay [3], -0.0142; in assay [4], -1.48; in [5], 1.45; in [6], 1.42. Besides, the values for the composite z-score in [8] and in assay [9] were 1.48 and 0.595, respectively. In addition, the z-score in assay [7] is 0.0645; in assay [10], -3.04 (inactive).
For `CO[C@H]1O[C@H](CO)[C@@H](OC(=O)Nc2ccccc2-c2ccccc2)[C@H](OC(=O)Nc2ccccc2)[C@H]1OC(=O)Nc1ccccc1`, the composite z-score in [1] amounted to 1.38; in assay [2] it was 1.29; in assay [3], 0.508; in assay [4], 0.991; in [5], 1.3; in assay [6], 1.86. The values for the composite z-score in [8] and in [9] were 0.719 and 0.679, respectively. For the same molecule, the z-score is -1.06 in assay [7] and -0.849 (inactive) in assay [10].
`COc1ccc([Si](C)(C)[C@@H]2[C@@H](CC(=O)N3Cc4ccccc4C[C@H]3CO)O[C@]3(C(=O)N(Cc4ccc(N5CCOC5=O)cc4)c4ccccc43)[C@H]2C)cc1`: the composite z-score in assay [1] was found to be 1.74; in assay [2] it was 0.986; in assay [3] it was 0.239; in assay [4], 0.55; in [5], 1.32; in assay [6], 1.49. Also, the composite z-score came to 1.53 in assay [8] and 0.914 in assay [9]. Besides, the figures for the z-score in [7] and in assay [10] were 0.138 and -0.912 (inactive), respectively.
`CC=CC(O)C1C=CC2C(=O)NC(=O)C2N1Nc1ccc(Cl)cc1Cl` (stereo not given): the composite z-score in assay [1] was 1.78; in assay [2], -0.352; in assay [3] it was -0.288; in [4], -0.419; in assay [5], 1.04; in [6], -0.0658. Besides, the composite z-score in assay [8] turned out to be 0.15; in assay [9], 0.898. In addition, the figures for the z-score in [7] and in [10] were 0.099 and -0.158 (inactive), respectively.
Consider `N#Cc1ccc(NN2C(C(O)C3CC=CCC3)C=CC3C(=O)N(c4ccccc4)C(=O)C32)cc1` (stereo not given), for which the composite z-score was 0.118 in assay [1]; 1.28 in assay [2]; 0.534 in assay [3]; 1.02 in assay [4]; 0.46 in [5]; 1.05 in [6]. For the same molecule, the results for the composite z-score in assay [8] and in assay [9] were 0.361 and 1.36, respectively. The z-score was 0.0165 in [7] and -0.852 (inactive) in assay [10].
For `C[C@@H]1ON(c2ccc(I)cc2)[C@H](c2cccc(NC(=O)OCC3c4ccccc4-c4ccccc43)c2)[C@H]1C(=O)N1C(=O)OC[C@H]1Cc1ccccc1`, the composite z-score in [1] is 0.296; in assay [2], 0.506; in assay [3], -0.0828; in [4], 0.544; in [5] it was 0.566; in [6], 0.249. In addition, the composite z-score came out at 0.593 in assay [8] and 0.334 in [9]. For the same molecule, the z-score in [7] is 1.37; in [10], -1.24 (inactive).
With `COCCCNC(=O)[C@@]1(Sc2ccc(C)cc2)CC(=O)N(Cc2ccccc2C(F)(F)F)[C@@H]1c1ccc(CO)cc1I`, the composite z-score is -1.39 in assay [1]; -2.04 in [2]; -0.905 in [3]; -1.75 in assay [4]; -1.59 in assay [5]; -1.5 in [6]. For the same molecule, the composite z-score in assay [8] is -1.78; in [9] it was -1.47. Further, the z-score in assay [7] was -0.288; in [10] it was 0.166 (inactive).
